Laboratory results reported in PubChem BioAssay (NCI).
Compounds without any hit were thinned out: in the full panel of roughly 83,000, 20% have a hit.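 Cells were grown in 96-well plates and exposed to the test compound at a single concentration for 48 hours; results are reported as percent growth, with values below 10 considered active.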 Values without a mark were called inactive. Activity calls are given as the source filed them.

Assays:
Experiment in all cases: NCI-60 one-dose screen, 48 h (100 = growth as untreated, 0 = no growth, -100 = all killed)
Conditions in all cases: 10 µM unless noted
[1] = test system: SK-MEL-2 melanoma
[2] = test system: EKVX NSCLC
[3] = test system: SN12C renal
[4] = test system: UO-31 renal
[5] = test system: TK-10 renal
[6] = test system: ACHN renal
[7] = test system: CAKI-1 renal
[8] = test system: A498 renal
[9] = test system: CCRF-CEM leukemia
[10] = test system: MOLT-4 leukemia

Compound	growth [1]	growth [2]	growth [3]	growth [4]	growth [5]	growth [6]	growth [7]	growth [8]	growth [9]	growth [10]
CC(C)[N+](C)(C)CC(O)COc1cccc2ccccc12 (stereo not given)	104%	101%	103%	76.4%	111%	101%	102%	92.9%	88.1%	109%
O=[N+]([O-])c1cccc(/C=C/c2ccc3ccccc3n2)c1	68%	79.8%	83%	76.6%	64.4%	53%	78.3%	125%	82.1%	75.3%
COc1cc(OC)c(/C=C/C(=O)c2c(N)cc(OC)cc2OC)c(OC)c1	12.4%	49.3%	37%	43.7%	44.3%	36.6%	12.3%	-11.4% (active)	12.3%	35.8%
Cn1cc(-c2nnc(-c3cn(C)c4ncc(Br)cc34)s2)c2cc(Br)ccc21	101%	69.2%	94.5%	79.8%	108%	94.2%	73.9%	52.6%	-27.5% (active)	97.3%
O=c1c2c3c(sc2n2cnnc2n1Cc1ccccc1)CCCC3	97.6%	71.2%	105%	7.39% (active)	115%	99.1%	95.3%	92.1%	82.4%	86.3%
COc1ncc(-c2ccc3nccc(C#CCCCCC(=O)O)c3c2)cc1NS(=O)(=O)c1ccc(F)cc1F	31.3%	22%	40.8%	12.5%	3.96% (active)	32%	14.1%	-34.5% (active)	24.4%	29%
CCOC(=O)c1ccc2nc(-c3c(C)nn(-c4ccccc4)c3N3CCOCC3)[nH]c2c1	110%	87.5%	90.9%	69.1%	147%	86.2%	78.6%	70.4%	88.8%	84.4%
CCC(C)[C@H](NC(=O)NC(=O)NC(=O)CI)C(=O)OC (stereo not given in full)	86.1%	102%	89.3%	-21.3% (active)	91.8%	57.3%	-59.6% (active)	89.1%	-46.2% (active)	-16.7% (active)
O=C1Nc2ccccc2/C1=C/C(=O)c1ccc(N2CCOCC2)cc1	99%	98%	93.7%	59.6%	102%	72.7%	78.4%	89.7%	9.92% (active)	47.8%
CCn1cc(-c2cc(-c3ccc(Cl)cc3)nc(N)n2)c(-c2ccc(Br)cc2)n1	62.7%	78.1%	84.5%	67.7%	80.2%	46.9%	51.8%	92%	82.9%	83.4%
COc1cc2c(c(OC)c1)C1c3cc(OC)ccc3NC(=O)N1CC2 (stereo not given)	45.5%	91.9%	88.5%	78.5%	82.5%	100%	77.8%	74.7%	88.2%	72.9%
C=C(C)[C@@H]1CC[C@]2(C(N)=O)CC[C@]3(C)[C@H](CC[C@@H]4[C@@]5(C)C/C(=C/c6cccnc6)C(=O)C(C)(C)[C@@H]5CC[C@]43C)[C@@H]12	-47.4% [100 µM] (active)	21.2% [100 µM]	18.5% [100 µM]	10.2% [100 µM]	23.5% [100 µM]	7.09% [100 µM] (active)	8.38% [100 µM] (active)	17.3% [100 µM]	7.08% [100 µM] (active)	2.39% [100 µM] (active)
O=C(N/N=C\c1cc(Cl)ccc1O)N/N=C/c1cc(Cl)ccc1O	70.6%	69.4%	66.8%	17.3%	55.4%	27.5%	60.2%	80.3%	27.4%	43.2%
COc1ccc(C2NC(=O)C(C#N)c3c2sc2c(F)cccc32)cc1 (stereo not given)	60%	62.8%	61.5%	36.8%	113%	43.6%	40%	32.2%	44%	49.1%
Cn1c(=O)c(C#N)c(-c2ccco2)n2c(S(=O)(=O)Cc3ccccc3)nnc12	58.5%	99.7%	110%	41.4%	78.3%	65.9%	82.4%	84.8%	77.4%	102%
C=C(C)[C@@H]1CC[C@]2(C(=O)OC)CC[C@]3(C)[C@H](CC[C@@H]4[C@@]5(C)CC/C(=N\OCCC(=NCCC#N)NOCCC#N)C(C)(C)[C@@H]5CC[C@]43C)[C@@H]12	36.2% [100 µM]	53.1% [100 µM]	-71.9% [100 µM] (active)	19% [100 µM]	37.9% [100 µM]	13.9% [100 µM]	18.5% [100 µM]	-0.384% [100 µM] (active)	7.42% [100 µM] (active)	-26.8% [100 µM] (active)
COc1ccc(C(C(=O)O)c2ccc(OC)cc2)cc1	111%	106%	121%	108%	114%	109%	112%	86.7%	100%	104%
CC1(C)CC[C@]23CC[C@]4(C)[C@H](CC[C@@H]5[C@@]6(C)C/C(=C/c7ccncc7)C(=O)C(C)(C)[C@@H]6CC[C@]54C)[C@H]2[C@H]1OC3=O	29.5% [100 µM]	85.5% [100 µM]	65.6% [100 µM]	91.8% [100 µM]	51.5% [100 µM]	43.9% [100 µM]	50.8% [100 µM]	58.6% [100 µM]	79.3% [100 µM]	69.1% [100 µM]
CN(C)C(=S)Sc1ccc([N+](=O)[O-])cc1[N+](=O)[O-]	57.8%	82.4%	41.8%	16.7%	67.8%	-44.4% (active)	4.43% (active)	80.5%	4.55% (active)	0.177% (active)
C[n+]1cccc(NC(=O)c2ccc3ccc4ccc(C(=O)Nc5ccc[n+](C)c5)nc4c3n2)c1	56.9%	68.1%	-14.8% (active)	65.4%	94.2%	41.8%	52.3%	95.3%	71.1%	71.5%
CN(C)CCCNc1nc(-c2cccc(C(Cl)(Cl)Cl)c2)nc(C(Cl)(Cl)Cl)n1	99%	104%	102%	83.5%	115%	108%	98.2%	65.9%	98.3%	84.4%
O=S(=O)(/N=c1/n(-c2ccccc2)nc2n1CCN2C1=NCCN1)c1ccc(-c2ccccc2)cc1	115%	95.9%	93.6%	84.4%	108%	101%	92%	82.9%	94.7%	95.1%
CC1(C)C(=O)/C(=C\c2cccnc2)C[C@]2(C)[C@H]3CC[C@@H]4[C@H]5[C@H](C(=O)/C=C/c6cccnc6)CC[C@]5(C(=O)O)CC[C@@]4(C)[C@]3(C)CC[C@@H]12	-55.1% [100 µM] (active)	-73% [100 µM] (active)	-29.4% [100 µM] (active)	-32.9% [100 µM] (active)	-89.5% [100 µM] (active)	-71.1% [100 µM] (active)	-66% [100 µM] (active)	-77.5% [100 µM] (active)	-6.59% [100 µM] (active)	4.49% [100 µM] (active)
C=C(C)[C@@H]1CC[C@]2(C)[C@H](CC[C@@H]3[C@@H]([C@@](C)(O)CCC=C(C)C)CC[C@]32C)[C@@]1(C)CCC(=O)O	-41.6% [100 µM] (active)	8.69% [100 µM] (active)	-64.2% [100 µM] (active)	-93.1% [100 µM] (active)	18.1% [100 µM]	6.72% [100 µM] (active)	2.11% [100 µM] (active)	-20.2% [100 µM] (active)	0.565% [100 µM] (active)	-0.176% [100 µM] (active)
